Screens from PubChem.
NS1 inh: inhibitors of influenza NS1 protein function; Potency, µM (series often up to 46.1 µM), for the others: top-dose activity, positive = more growth; 270,000 compounds, 0.4% hits; calls by dose curve; further: actives are rising curves; nearly all actives have a fitted effect of over 50% in size
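Growth recovery, yeast-based: influenza A NS1 expressed in S. cerevisiae causes slow growth, and suppressors are detected by OD600. The parent strain without NS1 is used as positive control.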
SARS PLpro yeast: inhibitors of SARS-CoV papain-like protease in yeast; Potency, µM (titrated, usually from 32.9 µM), for inactives: top-dose activity, positive = growth rescue, most hits filed as activators; S. cerevisiae expressing SARS-CoV PLpro, growth rescue; 330,000 compounds, 0.19% hits; AID 485353; calls by dose curve; further: 0% is about no effect; nearly all actives have a fitted effect of over 55% in size
HCV inh: blocks hepatitis C virus | 340,000 compounds, 3.4% hits | Potency, µM (series often up to 41.8 µM), inactives show top-dose activity change, negative = inhibition, actives largely listed as inhibitors | Huh7.5.1 HCVcc-Cre infection, luciferase reporter, 44 h; further: on the % scale 0 is the no-effect control and ±100 the full control effect
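Compounds are dispensed onto cells plated 4 h earlier at 1,000 per well, with HCVcc-Cre virus (about 0.5 moi) added next. Following 44 h of culture, luminescent signal is measured for 15 sec after 15 min with substrate at room temperature.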
Pf growth 48h: inhibits P. falciparum growth in the first generation, 48 h; AID 504832; Potency, µM (series often up to 28.7 µM), without a hit: at the top dose activity change, negative = inhibition, most hits filed as inhibitors; 310,000 compounds, 5.9% hits; P. falciparum luciferase growth in erythrocytes, 48 h; further: on the % scale 0 is the no-effect control and ±100 the full control effect
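Luciferase-expressing P. falciparum in infected erythrocytes (2% hematocrit, 0.1% parasitemia final) in RPMI 1640/0.5% Albumax were exposed to compound for 48 hours at 37 C, 5% CO2; growth read as luminescence.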
AMA1-RON2 inh: inhibitors of Plasmodium falciparum AMA1-RON2 interaction; AlphaScreen AMA1-biotinylated RON2 peptide binding; Potency, µM (highest dose often 58.2 µM), for inactives: top-dose activity change, negative = inhibition, usual class: inhibitors; 360,000 compounds, 0.2% hits; AID 720542;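 further: 0% = vehicle wells and -100% = peptide control; nearly all actives have a fitted effect of over 45% in size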
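AMA1 (3D7) with his tag at 25 nM final met compounds first, then biotinylated RON2 peptide at 25 nM; detection used donor plus acceptor beads, 10 µg/mL apiece, read by AlphaScreen after 30 min at room temperature.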
Pf growth 96h: P. falciparum growth inhibition at 96 hour, primary screen for plastid delayed-death inhibitors; P. falciparum luciferase reporter growth, 96 h; Potency, µM (highest dose often 28.7 µM), for the others: top-dose activity change, negative = inhibition, most hits filed as inhibitors; 320,000 compounds, 6.9% hits; further: on the % scale 0 is the no-effect control and ±100 the full control effect
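Luminescence readout: decreased luciferase signal marks inhibited growth of reporter-expressing P. falciparum in infected red cells (2% hematocrit, 0.05% parasitemia final), exposed to compound two generations (96 h, 37 C, 5% CO2).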
Starred values were filed as active, the others as inactive; ? = inconclusive; nt = no result shown; [ ] = remark or other dose. A selection: hits, their analogues and other compounds. The true share with any hit is near 12%. Unless noted, the call rests on the fitted dose curve; in most records, active means well fitted curve in the direction sought with a large enough effect; inconclusive means small, poorly fitted or top-dose-only effect, or another doubt; inactive means no such curve, though single readings can be large; an effect the other way counts as inactive or inconclusive. Potency means the concentration at half of the fitted maximal effect.

SMILES	NS1 inh	SARS PLpro yeast	HCV inh	Pf growth 48h	AMA1-RON2 inh	Pf growth 96h
Cc1ccc(-n2nc3c(N4CCC(C(=O)NCCc5ccco5)CC4)nnc(C)c3c2C)cc1	1%	-5%	?	?	-13%	10%
COc1ccc(/C=C2\SC(=S)N(Cc3cccnc3)C2=O)cc1C	-1%	4%	2%	?	-19%	?
COc1ccc(CCNC(=O)c2ccc(N(C)S(=O)(=O)c3ccc(C)cc3)cc2)cc1OC	-8%	-1%	10µM*	?	-13%	-9%
CCOC(=O)c1c(C)sc2c1N(C(=O)CCl)c1cc(Cl)ccc1S2	-37%	-35%	?	?	1%	15µM*
CCOc1cc(/C=C2/SC(=Nc3ccccc3)N(Cc3cccnc3)C2=O)ccc1OCC#N	8%	3%	?	?	-4%	2.1µM*
CC(=O)Nc1ccc(C=NNc2ccc([N+](=O)[O-])cc2S(=O)(=O)Nc2ccccc2C(=O)O)cc1	nt	-14%	2%	nt	115%	nt
O=C(NNS(=O)(=O)c1ccccc1)C(O)(c1ccccc1)c1ccccc1	-12%	-3%	-10%	9%	-11%	-2%
O=C(Nc1ccc(NC(=O)N2CCN(c3ccccc3O)CC2)cc1)N1CCN(c2ccccc2O)CC1	-40%	0%	-20%	?	-26%	5.9µM*
CCc1ccccc1Oc1nc(NCCOC)nc2cc(-c3ccccc3)sc12	nt	nt	nt	nt	-3%	nt
COc1cc(/C=N/NC(=O)Cc2ccccc2)ccc1Oc1ccc([N+](=O)[O-])cc1[N+](=O)[O-]	5%	-21%	14µM*	-28%	-10%	-2%
CCCOC(=O)c1ccc(NC(=O)c2ccccc2[N+](=O)[O-])cc1	-1%	-1%	?	39%	5%	?
C[C@H](NC(=O)Nc1cccc(Br)c1)C(=O)O	0%	0%	19%	18%	15%	33%
Cc1cc(C)nc(NC(=NCCc2c[nH]c3ccccc23)NC(=O)Nc2ccccc2)n1	23%	-13%	?	5.2µM*	0%	4.7µM*
Cc1c(OC(C)C(=O)NCc2ccncc2)ccc2c3c(c(=O)oc12)CCCC3 (stereo not drawn)	-8%	-2%	?	?	2%	9.3µM*
CC(=O)Nc1ccc(NC(=O)C(C)Sc2nnc(-c3ccc4c(c3)OCO4)o2)cc1 (stereo not drawn)	nt	0%	-7%	nt	8%	nt
Cc1ccc(-n2c(SCC(=O)N3CCCc4ccccc43)nnc2-c2cccnc2)c(C)c1	-5%	-13%	?	?	-2%	-19%
COc1ccc(C(=O)C[n+]2ccc3c(c2)nc(-c2cc(OC)c(OC)cc2OC)n3C)cc1	18%	-1%	17%	3.3µM*	-13%	1µM*
COC(=O)C(C)N(C(=O)c1cccc2ccccc12)c1c(C)cccc1C (stereo not drawn)	-11%	-11%	?	15µM*	-19%	nt
O=C(COc1ccc(C(=O)NCC2CCCO2)cc1)Nc1cccc(C(F)(F)F)c1 (stereo not drawn)	nt	3%	?	?	-22%	?
Cc1ccc(-n2ccc(=O)c(C(=O)Nc3ccc(S(=O)(=O)Nc4onc(C)c4C)cc3)n2)cc1	-30%	nt	15%	-14%	0%	-19%
C=CCn1c2ccccc2c(=O)c2cc(C#Cc3ccsc3)ccc21	-13%	-12%	nt	0.046µM*	nt	0.33µM*
O=C(/C=C/c1ccc([N+](=O)[O-])cc1)Nc1cccc(S(=O)(=O)NC2=NCCCCC2)c1	nt	1%	25µM*	nt	-3%	nt
CC(C)(C)C(=O)Nc1ccc(NC(=O)C(C)(C)C)cc1	7%	1%	17%	4%	0%	61%
Cc1ccc2nc(NCC(=O)O)nc(-c3ccccc3)c2c1	-1%	-5%	0%	12%	44%	15%
CCOC(=O)C1CCCN(C(=O)CSc2ccccc2)C1 (stereo not drawn)	0%	-10%	15%	14%	0%	51%
SMILES	NS1 inh	SARS PLpro yeast	HCV inh	Pf growth 48h	AMA1-RON2 inh	Pf growth 96h
c1cc[n+](CCC[n+]2ccccc2)cc1	-1%	0%	-8%	20%	-2%	16%
Cc1ccc(S(=O)(=O)NNC(=O)C(=O)NNc2ccccn2)cc1	-12%	-1%	-19%	51%	32µM*	41%
CC(NC(=O)Nc1ccc(Cl)c(Cl)c1)C(c1ccccc1)N1CCOCC1 (stereo not drawn)	-31%	-109%	?	?	40%	5.2µM*
COc1cccc(C(=O)Nc2c[nH]c(=O)[nH]c2=O)c1	2%	-2%	-5%	66%	18%	29%
Nc1nc(Cl)nc2c1ncn2[C@@H]1O[C@H](CO)[C@H](O)C1F (stereo partly drawn)	nt	nt	nt	-7%	nt	-17%
CC(NC(=S)Nc1ccc(OC(F)F)c(Cl)c1)C(C)(C)C (stereo not drawn)	nt	-5%	11µM*	?	47%	?
NC(=O)C1CCN(C(=O)CCNS(=O)(=O)c2cc(Br)cnc2N)CC1	-13%	-4%	7%	25%	-3%	15%
CC1CC(C)CN(C(C(=O)NC2CCCCC2)c2ccnc3ccccc23)C1 (stereo not drawn)	nt	nt	nt	nt	-5%	nt
NS(=O)(=O)c1ccc(N2N=C(c3ccccc3)CC2c2ccccc2)cc1 (stereo not drawn)	21%	-3%	?	-24%	-9%[2.32 µM]	9.3µM*
COc1ccc(-c2nc(NC(=O)Cn3ccc(C(F)(F)F)n3)sc2C)cc1	12%	1%	?	nt	-5%	13µM*
N#Cc1cn(C2OC(CO)C(O)C2O)c2ncnc(N)c12 (stereo not drawn)	nt	nt	?	nt	-10%	nt
CCn1cc(C(=O)O)c(=O)c2cc(F)c(N3CCNCC3)nc21	nt	nt	-2%	3.6µM*	-3%	1.4µM*
Cc1ccc(N(CCC#N)C(=O)COC(=O)C2CCN(S(=O)(=O)c3ccc4c(c3)OCCO4)CC2)cc1	nt	2%	6%	-17%	-5%	2%
CN(CC(=O)N1CCN(Cc2ccccc2)CC1)S(=O)(=O)c1cccc2nsnc12	nt	-5%	-13%	-2%	-2%	4.1µM*
Cc1ccc(Nc2nc(NCCO)nc3c2cnn3C)cc1Cl	6%	-3%	13µM*	-23%	-10%	?
COc1ccc(CC(=O)Nc2cc(S(=O)(=O)N3CCCC3)ccc2Cl)c(OC)c1	nt	-7%	?	?	-8%	15µM*
CC1CCN(c2nc3nonc3nc2N2CCC(C)CC2)CC1	5%	5%	-24%	1%	-9%	-18%
Cc1ccc2c(C)c(C(=O)N3CCC(O)(c4ccccc4)CC3)oc2c1C	-74%	-9%	?	?	-26%	18%
Cc1ccccc1CSCCNC(=O)c1ccccc1	-8%	2%	19%	12µM*	0%	0%
Cc1ccc(C)c(N2CCN(C(=O)c3ccc(CSc4nc5ccncc5[nH]4)cc3)CC2)c1	-5%	-13%	?	?	-26%	-30%
Cn1c(N)c(C(=O)CSc2nnc(-c3c[nH]c4ccccc34)n2C2CC2)c(=O)[nH]c1=O	nt	0%	1%	?	-18%	6.6µM*
